# Screening data: PubChem BioAssay, National Center for Advancing Translational Sciences (NCATS)
# Tau fluor counter: counter-screen for tau fibril formation inhibitors | tau K18 P301L Alexa594 fluorescence, heparin fibrillization | Potency, µM (highest dose often 57.7 µM), inactives show at the top dose activity change, negative = decrease | 280,000 tested, 0.93% active; note: potency is the fitted concentration of half-maximal effect; nearly all actives have a fitted effect of over 55% in size
#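 Human K18 P301L tau (15 uM unlabeled plus 0.24 uM Alexa 594-labeled, final) in 100 mM sodium acetate pH 7 was mixed with compound and 20 uM heparin and incubated 6 hr at 37 C.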
# PNC assembly inh: inhibitors of perinucleolar compartment assembly; PC3M PTB-GFP, PNC prevalence imaging, 16 h; active compounds read low; activity change (PNC), negative = inhibition, % at 10 µM; 140,000 tested, 3.1% active; AID 2417;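 active = readout at or below -70, meaning at least 70% loss of cells showing the perinucleolar compartment, a nuclear body marking cancer cells; inconclusive = readout between -30 and a set limit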;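 note: plate controls were DMSO wells for no effect and camptothecin positive control wells for full effect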
#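 Read-out is percentage of cells bearing a perinucleolar compartment, from automated 20x imaging of fixed, Hoechst-stained PC3M PTB-GFP cells. Cells were seeded 4 h, then exposed 16 h to compound (23 nl of library stock) in duplicate plates.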
# Tau fibril FP: tau fibrillization inhibition (FP); K18 P301L tau heparin fibrillization, Alexa594 FP, 6 h; 280,000 tested, 0.39% active; P10636; Potency, µM (titrated, usually from 57.7 µM), inactives show at the highest dose activity, negative = inhibition, actives largely listed as inhibitors; note: potency is the fitted concentration of half-maximal effect; nearly all actives have a fitted effect of over 55% in size
# Target sequence (P10636 561-689 P618L limits assumed): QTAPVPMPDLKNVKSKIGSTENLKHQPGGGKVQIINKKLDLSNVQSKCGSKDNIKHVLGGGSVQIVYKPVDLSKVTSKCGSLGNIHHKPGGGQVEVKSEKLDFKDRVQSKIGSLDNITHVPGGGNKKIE
#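 Recombinant K18 P301L […], labeled with Alexa 594 at 0.24 uM over 15 uM unlabeled; heparin inducer 20 uM final; 37 C, 6 hr; FP endpoint.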
# TRb-SRC2 inh: inhibitors of human thyroid hormone receptor beta-SRC2 interaction; P10828; TRbeta-SRC2 peptide binding, fluorescence polarization; receptor liganded with 1 µM T3; Potency, µM (doses to about 106 µM), without a hit: at the top dose activity change, negative = inhibition, hits mostly inhibitors; 280,000 tested, 0.065% active;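 note: potency is the fitted concentration of half-maximal effect; plate controls were bound peptide for no effect and peptide without receptor for full effect; nearly all actives have a fitted effect of over 50% in size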
# Target sequence (P10828 whole entry, looked up): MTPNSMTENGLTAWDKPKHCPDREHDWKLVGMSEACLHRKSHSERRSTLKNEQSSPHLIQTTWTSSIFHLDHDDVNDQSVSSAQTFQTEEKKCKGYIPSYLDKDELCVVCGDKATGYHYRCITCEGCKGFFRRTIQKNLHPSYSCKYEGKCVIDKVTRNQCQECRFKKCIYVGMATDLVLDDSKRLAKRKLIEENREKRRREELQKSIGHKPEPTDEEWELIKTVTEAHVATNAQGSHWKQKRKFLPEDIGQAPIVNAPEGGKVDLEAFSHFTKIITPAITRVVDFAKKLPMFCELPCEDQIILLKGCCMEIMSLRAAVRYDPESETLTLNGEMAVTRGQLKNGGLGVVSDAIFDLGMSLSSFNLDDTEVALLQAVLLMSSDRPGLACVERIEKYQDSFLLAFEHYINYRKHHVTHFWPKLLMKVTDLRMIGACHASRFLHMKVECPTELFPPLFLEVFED
#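 Assay buffer: 20 mM Tris-HCl, 100 mM NaCl, 10% glycerol, 1 mM EDTA, 0.01% NP-40, 1 mM DTT, 1 uM T3, 5% DMSO; TRb LBD 0.6 uM, Texas Red SRC2 20 nM; FP after 5 hr.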
# TR SRC2 fluor cs: counter-screen for TRb-SRC2 inhibitors: fluorescence interference; TRb/SRC2 Texas Red total fluorescence interference; Potency, µM (titrated, usually from 106 µM), inactives show at the highest dose fluorescence change, negative = quenching; 280,000 tested, 0.29% active; AID 1479; active = well fitted curve in either direction with a large enough effect; inconclusive = small, poorly fitted or top-dose-only effect; note: potency is the fitted concentration of half-maximal effect
#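 Human TRβ ligand-binding domain (0.6 uM) and Texas Red SRC2 peptide (20 nM) in Tris buffer with 1 uM T3 and 5% DMSO were incubated with pinned compound for 5 hr at ambient temperature. Total fluorescence was computed as S + 2P (555/632 nm).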
# Tau fibril ThT: blocks human tau fibril formation measured by thioflavin T; P10636; recombinant tau K18 P301L (four-repeat tau fragment), heparin-induced fibrillization, ThT fluorescence; Potency, µM (doses to about 57.4 µM), without a hit: at the top dose activity, negative = inhibition, hits mostly inhibitors; 270,000 tested, 2.1% active; AID 1460; note: potency is the fitted concentration of half-maximal effect; nearly all actives have a fitted effect of over 55% in size
#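 Recombinant human tau K18 fragment […] carrying P301L, 15 uM unlabeled plus 0.24 uM Alexa 594-labeled, was fibrillized with 20 uM heparin in 100 mM sodium acetate pH 7 for 6 hr at 37 C; 30 uM ThT fluorescence read after 1 hr.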
# The depositor's hits bear a star; ? = inconclusive; · = no result given; [ ] = remark or other dose. In the library only some 4.6% were active in any assay of this set; here they are far more common. Unless noted, calls come from the whole dose curve; as a rule, active = well fitted curve in the direction sought with a large enough effect; inconclusive = small, poorly fitted or top-dose-only effect, or another doubt; inactive = no such curve, though single readings can be large; an effect the other way counts as inactive or inconclusive. Unless noted, % is set by controls: 0 for no effect and ±100 for the full control effect.
SMILES,Tau fluor counter,PNC assembly inh,Tau fibril FP,TRb-SRC2 inh,TR SRC2 fluor cs,Tau fibril ThT
COC(=O)C1=C(C(=O)OC)C(c2ccc(OC)c(OC)c2)c2sc(=O)[nH]c2S1 (stereo not drawn),-2%,·,-9%,0%,1%,?
O=C(N/N=C/c1ccc(Sc2ccccn2)o1)c1cc2ccccc2cc1O,?,23,-1%,?,32µM*[quencher],14µM*
Cc1csc(SCC(=O)Nc2nc3ccccc3s2)n1,-26%,-9,-15%,-3%,-4%,?
CS(=O)(=O)c1ccc(C(=O)NCCN2C(=O)S/C(=C\c3cccnc3)C2=O)cc1[N+](=O)[O-],?,·,?,1%,-7%,16µM*
CC1(C)N=C(N)N=C(N)N1c1cccc(C(=O)O)c1,-9%,-11,-2%,-1%,-2%,-4%
CN(C)c1ccc(/C=C2\CCC/C(=C\c3ccccc3)C2=O)cc1,?,-24,-2%,-7%,1%,2µM*
O=C1/C(=C\c2ccco2)SC(=S)N1Cc1ccccc1,?,-9,-3%,8%,-23%,?
Cn1c(=O)cc(NCc2ccccc2)[nH]c1=O,-1%,-91*,-2%,-13%,2%,4%
C=CCC1C=C(Cc2ccccc2)CC(CC=C)N1 (stereo not drawn),-3%,·,8%,4%,-1%,-14%
CCCCCCn1c(=O)c(F)cn(Cc2ccc(OC)c([N+](=O)[O-])c2)c1=O,?,?,-6%,1%,3%,-19%
c1ccc(OCc2nc3ccccc3s2)cc1,-6%,?,1%,8%,1%,-15%
Clc1cc(Cl)c2nc(N3CCCCC3)sc2c1,-2%,3,3%,-23%,1%,-8%
CC(C)CC(=O)NC(=S)Nc1cccc2nsnc12,-15%,·,-3%,-2%,-1%,?
CCOc1ccc(-c2c(C)nn3c(C)c(C(=O)NCCc4ccc(Cl)cc4)cnc23)cc1OCC,-24%,·,6%,1%,-12%,?
CCN1CCN(C(=O)c2cc(-c3cccnc3)nc3ccc(Br)cc23)CC1,-12%,-107*,3%,-17%,-3%,-13%
Cc1ccc2c(c1)N=C(c1ccccc1)CC(C(Cl)Cl)=N2,?,·,?,3%,-1%,16µM*
CCOC(=O)CN1CC23C=CC(O2)C(C(=O)Nc2ccc4c(c2)OCO4)C3C1=O (stereo not drawn),-15%,70,4%,4%,0%,-14%
COC(=O)C1=C(C)N(CCc2ccccc2)C(=O)/C1=C\c1ccco1,-22%,?,-10%,-2%,2%,18µM*
Cc1ccc(C(=O)c2coc3cc([N+](=O)[O-])c(O)c([N+](=O)[O-])c23)cc1,-28%,43,-1%,-11%,?,3.5µM*
O=C(CSc1nc(Nc2ccccc2)nc(N2CCOCC2)n1)Nc1ccccc1Cl,-19%,43,-12%,3%,-1%,0%
Cc1cc(C)n(-c2ccc(C(=O)OCC(=O)Nc3ccc(S(=O)(=O)N4CCOCC4)cc3)cc2)n1,?,-87*,-8%,-5%,1%,?
O=c1ccc2[n+]([O-])c3ccc(O)cc3oc-2c1,2µM*[fluorescent],·,32%,?,1.6µM*[fluorescent],13µM*
CCCC(=O)NC(c1ccc(OC)cc1)c1ccc2cccnc2c1O (stereo not drawn),-11%,·,15%,3%,-3%,-12%
O=C(NC1CS(=O)(=O)CC1NCc1ccco1)c1ccccc1 (stereo not drawn),11%,-96*,9%,-4%,-6%,7%
O=c1c2ccccc2sn1-c1ccc(S(=O)(=O)N2CCCC2)cc1,-16%,-2,?,·,·,11µM*
SMILES,Tau fluor counter,PNC assembly inh,Tau fibril FP,TRb-SRC2 inh,TR SRC2 fluor cs,Tau fibril ThT
Cc1nnc2c3ccccc3nc(Nc3ccccc3C(=O)O)n12,-11%,·,0%,-9%,-1%,?
O=C1C(=C(O)c2ccccc2)C(=O)c2ccccc21,-22%,4,?,-19%,0%,?
NC(=O)C1CCN(C2=C(Cl)C(=O)c3ccccc3C2=O)CC1,3%,-23,3%,15%,3%,13%
OCCNc1c2ccccc2nc2ccccc12,-19%,·,-9%,-9%,-1%,-16%
O=c1c(Cl)c(Cl)cnn1Cc1nnc(-c2ccc(Cl)cc2)o1,-16%,·,?,-19%,-1%,28µM*
CCOC(=O)Cn1cc(C(=O)c2cccs2)c2ccccc21,-16%,?,-8%,-8%,1%,-4%
CCN(CC)c1ccc(/C=N/NC(=O)c2cccc(S(=O)(=O)Nc3ccccc3OC)c2)c(O)c1,7.9µM*[quencher],38,?,7%,-2%,-13%
O=C(NC1CCCC1)c1ccc2nc(-c3ccco3)c(-c3ccco3)nc2c1,-2%,?,2%,1%,-6%,-2%
S=C(Nc1ccc(Nc2ccccc2)cc1)NC1CCCCCC1,10µM*[quencher],·,9%,2%,-3%,-16%
O=C(COC(=O)CCCSc1nc2ccccc2[nH]1)NC(=O)NC1CCCC1,-9%,5,-8%,2%,4%,-10%
Cc1cc(=O)n2nc(N3CCC(C(=O)NCc4cccnc4)CC3)sc2n1,0%,0,7%,5%,-1%,-29%
COc1cc(/C=C2\SC(=S)NC2=O)ccc1OS(=O)(=O)c1ccccc1,?,?,9%,-3%,-2%,16µM*
CCn1c(O)c(N=NC(=O)CNC(=O)/C=C/c2ccco2)c2ccccc21,-7%,-92*,-4%,-9%,-8%,?
CCCCN(C)CCCNC(=O)c1cc(-c2ccc(Br)s2)nc2ccccc12,?,·,?,2%,-1%,-17%
COc1ccc(C2CC(=O)N3CN(C4CCCCC4)CSC3=C2C#N)cc1 (stereo not drawn),-19%,·,?,3%,-1%,18µM*
CCCCCSc1nc2sc3c(c2c(=O)n1-c1ccc(OC)cc1)CCN(C(C)=O)C3,-19%,·,-8%,?,22µM*[quencher],?
CCCNC(=O)COc1ccc2c(=O)c(Oc3ccccc3F)coc2c1,-8%,11,0%,9%,3%,-2%
COc1ccc(-c2[nH]c(-c3ccc(F)cc3)nc2SCC(=O)Nc2ccc(OC)c(OC)c2)cc1,14µM*[quencher],·,14%,7%,-3%,?
CCOC(=O)N1CCN(C(=O)C2CCN(S(=O)(=O)N3CCCC3)CC2)CC1,6%,10,9%,-2%,-5%,-4%
Cc1ccccc1NS(=O)(=O)c1ccc2[nH]cc(C(=O)NCCc3ccccc3)c(=O)c2c1,?,·,11µM*,1%,-1%,8%
